In PubChem BioAssay (EPA / NIEHS) one finds outcome and AC50 data, which are given here for 14 compounds.

The term AC50 denotes the midpoint of the concentration-response curve, whichever way the signal moves.

Inconclusive results are not listed. The source made the active and inactive calls. The calls were made as follows: active = hit-call score of the fitted dose curve at least 0.9, where 1 is the maximum; inconclusive = response in the unintended direction; inactive = score below 0.9.

Serine/threonine-protein phosphatase PP1-alpha catalytic subunit (Homo sapiens), sequence (P62136 whole entry, looked up): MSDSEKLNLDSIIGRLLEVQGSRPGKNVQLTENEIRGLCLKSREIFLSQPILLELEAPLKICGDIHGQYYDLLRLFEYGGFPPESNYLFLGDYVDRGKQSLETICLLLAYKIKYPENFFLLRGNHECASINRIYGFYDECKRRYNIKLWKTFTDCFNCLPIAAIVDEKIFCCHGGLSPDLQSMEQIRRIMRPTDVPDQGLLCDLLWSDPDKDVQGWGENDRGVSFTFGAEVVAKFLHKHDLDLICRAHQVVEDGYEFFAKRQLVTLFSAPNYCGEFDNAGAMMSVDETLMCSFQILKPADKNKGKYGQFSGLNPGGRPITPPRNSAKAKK
human Protein Tyrosine Phosphatase Non-receptor Type 9 (PTPN9), PTPN9 (gene 5780), sequence (P43378 whole entry, looked up): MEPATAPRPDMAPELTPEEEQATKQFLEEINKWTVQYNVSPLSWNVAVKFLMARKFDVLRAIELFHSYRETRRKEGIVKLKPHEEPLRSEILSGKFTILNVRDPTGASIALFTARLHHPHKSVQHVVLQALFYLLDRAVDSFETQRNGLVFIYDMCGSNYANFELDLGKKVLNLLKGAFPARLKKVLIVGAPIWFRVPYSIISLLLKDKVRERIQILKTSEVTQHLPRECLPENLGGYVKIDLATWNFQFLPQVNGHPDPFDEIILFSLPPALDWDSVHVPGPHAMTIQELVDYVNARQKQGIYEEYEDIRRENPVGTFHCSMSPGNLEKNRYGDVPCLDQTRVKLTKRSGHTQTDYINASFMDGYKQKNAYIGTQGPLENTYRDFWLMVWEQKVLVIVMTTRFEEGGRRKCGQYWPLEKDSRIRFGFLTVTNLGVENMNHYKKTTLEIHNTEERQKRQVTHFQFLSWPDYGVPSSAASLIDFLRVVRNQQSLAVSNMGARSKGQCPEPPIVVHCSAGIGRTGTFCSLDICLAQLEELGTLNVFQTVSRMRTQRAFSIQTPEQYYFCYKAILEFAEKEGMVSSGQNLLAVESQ
human Protein Phosphatase, Mg2+/Mn2+ Dependent 1A (PPM1A), PPM1A (gene 5494), sequence (P35813 whole entry, looked up): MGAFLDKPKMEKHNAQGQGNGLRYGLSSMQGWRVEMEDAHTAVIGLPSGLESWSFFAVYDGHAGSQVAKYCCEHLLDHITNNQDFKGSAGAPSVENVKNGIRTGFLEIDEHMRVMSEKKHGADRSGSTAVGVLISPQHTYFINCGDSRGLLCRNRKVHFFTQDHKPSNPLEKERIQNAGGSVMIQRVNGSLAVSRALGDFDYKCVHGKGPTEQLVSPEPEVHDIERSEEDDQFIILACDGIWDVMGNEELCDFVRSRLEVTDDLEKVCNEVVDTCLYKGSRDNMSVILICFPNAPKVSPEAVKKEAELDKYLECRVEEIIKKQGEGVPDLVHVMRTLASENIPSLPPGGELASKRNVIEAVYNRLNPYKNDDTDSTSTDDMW

One experiment concerns the target human Protein Phosphatase, Mg2+/Mn2+ Dependent 1A (PPM1A), PPM1A (gene 5494) (UniProt P35813). The experiment can be described thus: NVS_ENZ_hPPM1A: NovaScreen (NVS) Enzymatic Assay for human Protein Phosphatase, Mg2+/Mn2+ Dependent 1A (PPM1A) (AID 2283198). In outline:
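Cell-free recombinant PPM1A phosphatase assay with fluorescent substrate, read 1 h after dosing by electrophoretic mobility shift. Chemicals screened in duplicate at 25 uM, then in concentration-response up to 50 uM; loss of activity versus DMSO.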
As to `CC(C)(C)c1cc(O)c(C(C)(C)C)cc1O`, the outcome was inactive.
Still for that read-out and setting: under `Oc1ccc2c(c1)OC[C@@H](N1CCC(O)(c3ccc(F)cc3)CC1)[C@H]2O` stands “inactive”; under `CCCCCCC(=O)OCC`, “inactive”; under `Cc1cc(=O)[nH]c(=S)[nH]1`, “inactive”.
On the same count and under the same terms, the same measure for `CN[C@H]1CC[C@@H](c2ccc(Cl)c(Cl)c2)c2ccc(S(N)(=O)=O)cc21`: “inactive”.

The target of another experiment is Serine/threonine-protein phosphatase PP1-alpha catalytic subunit (Homo sapiens) (UniProt P62136). The experiment can be described thus: NVS_ENZ_hPPP1CA: NovaScreen (NVS) Enzymatic Assay for human Protein Phosphatase 1 Aatalytic subunit Alpha (PPP1CA) (AID 2283200). On the procedure:
NVS_ENZ_hPPP1CA is a biochemical, single-readout assay that uses extracted gene-proteins in a cell-free assay. Measurements were taken 1.33 hours after chemical dosing in a 384-well plate.NVS_ENZ_hPPP1CA is one of one assay component(s) measured or calculated from the NVS_ENZ_hPPP1CA assay. It is designed to make measurements of enzyme activity, a form of enzyme reporter, as detected with fluorescence intensity signals by Fluorescence and electrophoretic mobility shift technology.Data from the assay component NVS_ENZ_hPPP1CA was analyzed into 1 assay endpoint. This assay endpoint, NVS_ENZ_hPPP1CA, was analyzed in the positive analysis fitting direction relative to DMSO as the negative control and baseline of activity. Using a type of enzyme reporter, loss-of-signal activity can be used to understand changes in the enzymatic activity as they relate to the gene PPP1CA. Furthermore, this assay endpoint can be referred to as a primary readout, because this assay has produced multiple assay endpoints where this one serves a enzymatic activity function. To generalize the intended target to other relatable targets, this assay endpoint is annotated to the phosphatase intended target family, where the subfamily is serine/threonine phosphatase.
Binding assays used specific radioligands (tritiated, iodinated) with non-radioactive competitive displacement ligands in agonist or antagonist protocols (as indicated) and various reference compounds and inhibitors to titrate specific binding to receptors and transporters. Most enzyme assays (CYPs, kinases, phosphatases, proteases, HDACs) used recombinant protein and specific substrates (fluorescence mostly, some colorimetric and radioactive) and inhibitors, followed by a biochemical separation of substrate and product. All assays for the biochemical HTS were initially run in duplicate at a single concentration (10 uM for CYP450 assays and 25 uM for all others). Assay-chemical combinations meeting a pre-defined threshold (e.g., 30% inhibition and other criteria defined below) were then run in singleton concentration-response format with maximum concentration of 20 uM for CYPs and 50 uM for all others. Each assay was run with positive and negative controls, and concurrent controls on every plate. The follow-up (secondary) screen tested active chemical-pairs in concentration series, as well as a few additional assays not tested in the primary screen, some selected negative inactives, and several cases re-run in the concentration series for confirmatory purposes.
`Nc1ccc2c(c1)C(=O)c1ccccc1C2=O`: the outcome was inactive.
Still for that read-out and setting: the same measure for `CCCCN(CCCC)CCCC`: “inactive”; for `CC1(C)NC(=O)NC1=O`: “inactive”.
In the case of `COc1cc(-c2nc(NC(=O)c3cc4cc(C)cc(C)c4n3CC(=O)O)sc2CCC2CCCCC2)c(OC)cc1Cl`, the AC50 is 1.42 µM (active).

The target of a further experiment is human Protein Tyrosine Phosphatase Non-receptor Type 9 (PTPN9), PTPN9 (gene 5780) (UniProt P43378). The experiment can be described thus: NVS_ENZ_hPTPN9: NovaScreen (NVS) Enzymatic Assay for human Protein Tyrosine Phosphatase Non-receptor Type 9 (PTPN9) (AID 2283209). In outline:
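Sf9-expressed enzyme in a cell-free assay, fluorescence read 1.33 h after dosing with mobility-shift separation of substrate and product. Tested at 25 uM in duplicate, then up to 50 uM; signal loss versus DMSO.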
For the compound `Cc1ccc2ncccc2c1`, the compound was called inactive.
For `O=[N+]([O-])C(CO)(CO)CO`, the AC50 is 38.4 µM (active).
Take `O=C(O)CCCCC(=O)O`: the outcome was inactive.
Take `Oc1ccc2ccccc2c1N=Nc1ccccc1`: the concentration at half-maximal activity (AC50) was 25 µM (active).
Regarding `CCCCCCCCCCC`, the outcome was inactive.
